Our source for the Potency values is PubChem BioAssay (NCATS).

Assay [1] in a line: Quantitative High-Throughput drug screen in 47 multiple myeloma cell lines against the NCATS MIPE library collection: OCIMY5_PLB cell viability assay (AID 1918988). Note: nearly all actives have a fitted effect of over 65% in size. Summed up: (§1)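 Myeloma cells (500/well) treated with MIPE 4.0 compounds for 48 h at 37 °C, 5% CO2. Viability read as ATP via CellTiter-Glo luminescence after 5 min at RT; DMSO-only wells = 100%, media-only = 0% viability.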

Assay [2] in a line: Quantitative High-Throughput drug screen in 47 multiple myeloma cell lines against the NCATS MIPE library collection: OPM1_PLB cell viability assay (AID 1918989). Note: nearly all actives have a fitted effect of over 40% in size. The gist of the method:
as §1

Assay [3] is described as follows: Quantitative High-Throughput drug screen in 47 multiple myeloma cell lines against the NCATS MIPE library collection: U266_ATCC cell viability assay (AID 1919864). Note: nearly all actives have a fitted effect of over 35% in size. Summed up:
as §1

Assay [4] in a line: Quantitative High-Throughput drug screen in 47 multiple myeloma cell lines against the NCATS MIPE library collection: XG6_PLB cell viability assay (AID 1919865). Note: nearly all actives have a fitted effect of over 40% in size. The gist of the method:
as §1

The nature of assay [5]: Quantitative High-Throughput drug screen in 47 multiple myeloma cell lines against the NCATS MIPE library collection: XG1_PLB cell viability assay (AID 1919866). Note: nearly all actives have a fitted effect of over 35% in size. Summed up: as §1
A short description of assay [6]: Quantitative High-Throughput drug screen in 47 multiple myeloma cell lines against the NCATS MIPE library collection: PE2_PLB cell viability assay (AID 1919869). Note: nearly all actives have a fitted effect of over 35% in size. Summed up:
as §1

Assay [7] can be described thus: Quantitative High-Throughput drug screen in 47 multiple myeloma cell lines against the NCATS MIPE library collection: RPMI8226_ATCC cell viability assay (AID 1919871). Note: nearly all actives have a fitted effect of over 30% in size. The gist of the method:
as §1

Assay [8] can be described thus: Quantitative High-Throughput drug screen in 47 multiple myeloma cell lines against the NCATS MIPE library collection: OPM2_DSMZ cell viability assay (AID 1919872). Note: nearly all actives have a fitted effect of over 30% in size. The gist of the method:
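Viability readout: CellTiter-Glo luminescence following 5 min room-temperature incubation with reagent. Prior exposure: 48 h, 37C, humidified 5% CO2, 500 cells per well.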

Assay [9] can be described thus: Quantitative High-Throughput drug screen in 47 multiple myeloma cell lines against the NCATS MIPE library collection: KMS11_JCRBsus cell viability assay (AID 1919873). Note: nearly all actives have a fitted effect of over 50% in size. The gist of the method: as §1
Assay [10] in a line: Quantitative High-Throughput drug screen in 47 multiple myeloma cell lines against the NCATS MIPE library collection: KMS28BM_JCRB cell viability assay (AID 1919874). Note: nearly all actives have a fitted effect of over 35% in size. Summed up:
as §1

Assay [11] can be described thus: Quantitative High-Throughput drug screen in 47 multiple myeloma cell lines against the NCATS MIPE library collection: VP6_DJ cell viability assay (AID 1919867). Note: nearly all actives have a fitted effect of over 40% in size. Summed up: as §1
Assay [12] in a line: Quantitative High-Throughput drug screen in 47 multiple myeloma cell lines against the NCATS MIPE library collection: PCM6_Riken cell viability assay (AID 1919870). Note: nearly all actives have a fitted effect of over 30% in size. The gist of the method: as §1
The nature of assay [13]: Quantitative High-Throughput drug screen in 47 multiple myeloma cell lines against the NCATS MIPE library collection: OCIMY7_PLB cell viability assay (AID 1918987). Note: nearly all actives have a fitted effect of over 65% in size. The note with it: OCI-MY7 myeloma viability, CellTiter-Glo ATP, 48 h; viability (% of DMSO): at 45.8 µM (top of the series). Summed up:
as §1
In general terms: Cellular ATP, detected with luciferase, serves as a proxy for viable cell number.

Assay [14] in a line: Quantitative High-Throughput drug screen in 47 multiple myeloma cell lines against the NCATS MIPE library collection: UTMC2_PLB cell viability assay (AID 1919868). Note: nearly all actives have a fitted effect of over 55% in size. To be noted: CellTiter-Glo ATP luminescence, 48 h; viability (% of DMSO control): at 45.8 µM (top of the series). The gist of the method: as §1
The nature of assay [15]: Quantitative High-Throughput drug screen in 47 multiple myeloma cell lines against the NCATS MIPE library collection: SKMM1_PLB cell viability assay (AID 1919863). Note: nearly all actives have a fitted effect of over 35% in size. The note with it: SKMM1 myeloma viability, CellTiter-Glo ATP, 48 h; viability: active compounds read low. Summed up: as §1

Records with an inconclusive call do not appear. A number with no mark means an inactive call. Active and inactive are the calls of the source. Calls come from the whole dose curve; as a rule, active = well fitted cell-killing curve with a large enough effect; inconclusive = small, poorly fitted or top-dose-only effect, or effect the other way; inactive = no such curve, though single readings can be large or run the other way.
Potency is the fitted concentration of half-maximal effect.

Take `CCN1CCN(c2ccc(Nc3cc(N(C)C(=O)Nc4c(Cl)c(OC)cc(OC)c4Cl)ncn3)cc2)CC1`: the Potency in [1] was 13.2 µM (active); in [2], 0.0235 µM (active); in assay [4], 6.62 µM (active); in [5] it was 11.8 µM (active); in assay [8] it was 0.209 µM (active). Also, the Potency entry in assay [3], in assay [6], in assay [7], in assay [9] and in assay [10] was “inactive” throughout.

`O=c1cc(-c2ccc(O)c(O)c2)oc2cc(O)cc(O)c12`: the Potency in assay [4] is 14.8 µM (active); in [11] it was 11.8 µM (active). Moreover, the Potency entry in assay [12], in [7], in [9] and in assay [10] was “inactive” each time.

With `O=C(Nc1cccc(C(F)(F)F)c1)Nc1cc(S(=O)(=O)NC2CC2)ccc1-c1ccsc1`, the Potency in assay [13] is 18.7 µM (active); in assay [2], 26.4 µM (active); in [4], 23.5 µM (active); in assay [14], 18.7 µM (active); in [6], 26.4 µM (active); in assay [7], 13.2 µM (active). The Potency was 3.72 µM (active) in assay [8], 16.6 µM (active) in assay [9] and 20.9 µM (active) in assay [10].

For `CN(C)c1ccccc1CN1CCCN(Cc2ccccc2N(C)C)C1c1ccncc1`, the Potency is 20.9 µM (active) in [1]; 20.9 µM (active) in assay [2]; 20.9 µM (active) in [15]; 14.8 µM (active) in assay [3]; 16.6 µM (active) in [4]; 18.7 µM (active) in assay [11]. Moreover, in assay [6], the Potency was 18.7 µM (active). The Potency result in assay [10] was “inactive”.

For `CCC[C@@H](NC(=O)[C@@H]1[C@H]2CCC[C@@H]2CN1C(=O)[C@@H](NC(=O)[C@@H](NC(=O)c1cnccn1)C1CCCCC1)C(C)(C)C)C(=O)C(=O)NC1CC1`, the Potency in [1] was 16.6 µM (active); in assay [5] it was 14.8 µM (active). Also, in assay [14], the Potency result was “inactive”.

In the case of `CC(C)C[C@@H](C(=O)N[C@H](C(=O)OC1CCCC1)c1ccccc1)[C@H](O)C(=O)NO`, the Potency in assay [13] was 14.8 µM (active); in assay [1], 20.9 µM (active); in [15], 20.9 µM (active); in [4], 14.8 µM (active); in assay [14], 16.6 µM (active); in assay [6], 29.6 µM (active). Moreover, the Potency in assay [12] and in assay [9] was 18.7 µM (active) in each case.

As for `Cc1cc(C(C)Nc2ccccc2)c2nc(N3CCOCC3)cc(=O)n2c1` (centres undefined), the Potency is 2.09 µM (active) in assay [13] and 1.05 µM (active) in assay [4]. Further, the Potency entry in [3], in assay [7] and in assay [8] was “inactive” throughout.

Consider `C[C@H](c1ccc(F)cc1CCCC(=O)O)N(c1cc(F)ccc1F)S(=O)(=O)c1ccc(Cl)cc1`, for which the Potency in assay [13] is 13.2 µM (active); in assay [1], 14.8 µM (active); in assay [4], 2.64 µM (active); in assay [11], 3.72 µM (active); in [14], 14.8 µM (active); in assay [12] it was 6.62 µM (active). Besides, the values for the Potency in assay [8] and in assay [10] were 3.32 µM (active) and 16.6 µM (active), respectively.

In the case of `O=C(Nc1cccc2c(=O)cc(-c3nn[nH]n3)oc12)c1ccc(OCCCCc2ccccc2)cc1`, the Potency in assay [2] was 18.7 µM (active); in assay [4], 26.4 µM (active); in [5], 26.4 µM (active); in [14], 14.8 µM (active); in assay [6] it was 26.4 µM (active); in assay [9] it was 23.5 µM (active). Further, in assay [8], the Potency result was “inactive”.

Turning to `C=CC(=O)Nc1cccc(Sc2nc(Nc3ccc(N4CCN(C)CC4)cc3)ncc2Cl)c1`, the Potency in assay [13] was 0.743 µM (active); in assay [15], 37.2 µM (active); in assay [4], 0.526 µM (active); in [5], 1.05 µM (active).

Regarding `CNC(=O)c1cc(COc2nnc(Nc3ccc(Cl)cc3)c3ccoc23)ccn1`, the Potency in assay [1] is 20.9 µM (active); in assay [15], 23.5 µM (active); in [7] it was 20.9 µM (active). The Potency entry in [2] and in assay [3] was “inactive” throughout.

For the compound `CN(C)CCOc1ccc(C(=C(CCCl)c2ccccc2)c2ccccc2)cc1`, the Potency in [13] was 5.9 µM (active); in assay [1], 26.4 µM (active); in assay [2], 7.43 µM (active); in [15], 23.5 µM (active); in [5] it was 2.96 µM (active); in assay [12], 3.72 µM (active). The Potency in assay [7] is 26.4 µM (active). For the same compound, the Potency result in assay [11], in [14], in assay [8] and in [9] was “inactive” throughout.

As for `CC(=O)O[C@]1(C(C)=O)CC[C@H]2[C@@H]3C=C(Cl)C4=CC(=O)[C@@H]5C[C@H]5[C@]4(C)[C@@H]3CC[C@@]21C`, the Potency in assay [13] was 9.35 µM (active); in [1], 23.5 µM (active); in [3], 8.33 µM (active); in assay [4] it was 4.18 µM (active); in assay [5] it was 7.43 µM (active); in assay [11], 7.43 µM (active). The results for the Potency in assay [6] and in assay [7] were 11.8 µM (active) and 20.9 µM (active), respectively. Also, the Potency result in assay [8] and in assay [9] was “inactive” in each case.

Consider `O=C1Nc2ccc(I)cc2C1=Cc1cc(Br)c(O)c(Br)c1`, for which the Potency in [1] was 8.33 µM (active); in assay [15], 18.7 µM (active); in assay [5] it was 20.9 µM (active); in assay [14] it was 14.8 µM (active); in assay [6] it was 14.8 µM (active); in [9] it was 18.7 µM (active). Besides, the Potency result in [3], in assay [4], in assay [7] and in assay [8] was “inactive” in each case.
